Reference: PubChem BioAssay (NCI)
About 83,000 compounds went through this panel and 20% of them were active in at least one assay; those are over-represented in the sample as a whole.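 Treatment: one concentration, 48 hours, 96-well format. Scoring: percent growth, with anything below 10 considered active.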 The source made the active and inactive calls.

system: HL-60(TB) leukemia; assay: NCI-60 one-dose screen, 48 h (100 = growth as untreated, 0 = no growth, -100 = all killed); conditions: 10 µM unless noted

SMILES	growth
O=C(N/N=C\c1ccccc1O)C1CC1	101% (inactive)
CO[C@H]1/C=C/O[C@@]2(C)Oc3c(C)c(O)c4c(O)c(c5c(nc6cc(C)ccn65)c4c3C2=O)NC(=O)/C(C)=C\C=C\[C@H](C)[C@H](O)[C@@H](C)C(O)[C@@H](C)[C@H](OC(C)=O)[C@@H]1C (stereo not given in full)	102% (inactive)
COc1ccc(/C=C/C(=O)C(CC2CCC2)C(=O)/C=C/c2ccc(OC)c(OC)c2)cc1OC	-27.5% (active)
O=C(c1ccc(Cl)cc1)c1no[n+]([O-])c1C(=O)c1ccc(Cl)cc1	-27.9% (active)
Cc1ccc(-c2cc3c(SCC(=O)Nc4cc(C(F)(F)F)ccc4Cl)nccn3n2)cc1	12.6% (inactive)
Cc1c(C)c(C)c([N+](=O)[O-])c([N+](=O)[O-])c1C	109% (inactive)
CCCCNC1(C#N)CCN(Cc2ccccc2)CC1	153% (inactive)
Nc1nc2ccc3[nH]ncc3c2c2c1CCCC2	-23.4% (active)
NS(=O)(=O)c1ccc(NC(=O)/C(=C\c2ccc(Cl)cc2Cl)NC(=O)c2ccccc2)cc1	84.8% (inactive)
CC(=O)OC(c1ccccc1)C1CCOC1=O (stereo not given)	113% (inactive)
CC(C)c1ccc2occ(C=C3C(=O)NC(=O)NC3=O)c(=O)c2c1	74.8% (inactive)
CSc1ccc(-c2ccccc(=O)c2O)cc1	-40.1% (active)
CN1CCN(Cc2ccc(NC(=O)c3cncc(C#Cc4nc(N)nc5[nH]ncc45)c3)cc2C(F)(F)F)CC1	1.4% (active)
COc1cc(/C=C/C(=O)c2cccs2)ccc1OCc1ccc(Cl)nc1	72.6% (inactive)
C=C1CCC2C3(C)COC(c4ccc(OC)cc4Br)OC3CCC2(C)C1/C=C/C1=CCOC1=O (stereo not given)	31.8% (inactive)
N#CCCN1C/C(=C/c2ccccc2)C(=O)/C(=C/c2ccccc2)C1	43.2% (inactive)
O=C1/C(=C/c2cccc(OCc3ccccc3)c2)Oc2cc(OCCN3CCCCC3)ccc21	67% (inactive)
COc1ccc2c(c1)c(-c1nc(-c3c[nH]c4ncccc34)cs1)cn2CCCN1CCCCC1	-60.8% (active)
COc1ccc(/C=C(/C(=O)N2CCCC2)c2cc(OC)c(OC)c(OC)c2)cc1	-14.7% (active)
O=[N+]([O-])c1ccc(-c2ncc(-c3ccc(Br)cc3)o2)cc1	76.6% (inactive)

SMILES	growth
NC(CSC(c1ccccc1)(c1ccccc1)c1ccc2c(c1)OCO2)C(=O)O (stereo not given)	-26.2% (active)
O=C(Nc1cccc(Cl)c1)Nc1cc2ncncc2cc1OCc1cccc(F)c1	7.49% (active)
CCN(CC)c1ccc(C(=N)c2ccc(N(C)C)cc2)cc1	11.1% (inactive)
CN1CCN(Cc2ccc(NC(=O)c3cncc(C#Cc4c(N)ncc5cc(F)ccc45)c3)cc2C(F)(F)F)CC1	-46.2% (active)
O=c1ccn(C2OC(CO)C(O)C2F)c(=O)[nH]1 (stereo not given)	130% (inactive)
O=C(CCOCCNC(=O)COc1ccc2c(c1)OCC(c1ccc(F)cc1)C2=O)NCCCC(O)(P(=O)(O)O)P(=O)(O)O (stereo not given)	104% (inactive)
CCCCCCCCN(CCCCCCCC)CCCCCCNc1cc(OC)cc2cccnc12	83.6% (inactive)
NC(N)=N/N=C(\N=Nc1ccccc1)c1ccc(Cl)cc1	-8.35% (active)
COc1ccc(/C=C/C(=O)c2cc3c(N)c(C(=O)Nc4ccc(OC)cc4)sc3nc2C)cc1	2.26% (active)
COC12C=C/C(=C(/C(=O)OCc3cncnc3)C(=O)CCCCCCCCC3(OC)C=C/C(=C(/C(=O)OCc4cncnc4)C(=O)CCCCCCCC1)O3)O2	-27.4% (active)
COc1ccc(-c2nsc3c2NC(=O)CC3c2cccc(OC)c2)cc1 (stereo not given)	6.13% (active)
COc1ccc(C(=O)Nc2ncc(Cc3ccc(Cl)cc3)s2)cc1	-11% (active)
O=c1cc(/C(=C2/C=CC=N2)c2ccc[nH]2)c2cc(Cl)ccc2o1	85.2% (inactive)
C=C(C)[C@@H]1CC[C@]2(C=O)CC[C@]3(C)[C@H](CC[C@@H]4[C@@]5(C)C/C(=C/c6cccnc6)C(=O)C(C)(C)[C@@H]5CC[C@]43C)[C@@H]12	25.9% (inactive)
COC(=O)[C@@H](C)CNS(=O)(=O)N(c1cc(C(F)(F)F)cc(C(F)(F)F)c1)C1CCN(Cc2ccc(F)cc2)CC1	31.3% (inactive)
CCc1ccccc1NC(=O)c1sc2nc3c(cc2c1N)C(=O)CCC3	-10.3% (active)
OCCN(CCO)C(=S)S	104% (inactive)
CNCCCOc1c(Br)cc(CCNC(=O)/C(Cc2cc(Br)c(OC)c(Br)c2)=N/O)cc1Br	-57.1% (active)
O=C1Nc2ccccc2/C1=C/C(=O)c1ccc(N2CCOCC2)cc1	49.8% (inactive)
Cc1cc(C)c(-c2c(N)cc(Br)cc2Br)c(N)c1	21.1% (inactive)
